The record followed here is PubChem BioAssay (NCI).

Each structure is given as a SMILES string. The panel holds about 83,000 compounds, 20% with a hit somewhere; the sample as a whole holds those more often.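 In brief: 96-well plates, 48 h treatment, single concentration, percent growth endpoint.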 Unmarked numbers belong to inactive results. Activity calls are given as the source filed them. How the source made its calls: active means growth percent below 10; inactive means the rest.

Test systems include HCT-15 colon; HT29 colon; SNB-75 CNS; SNB-19 CNS; U251 CNS; PC-3 prostate; SK-MEL-5 melanoma; UACC-62 melanoma; LOX IMVI melanoma; SK-MEL-28 melanoma; SK-MEL-2 melanoma; EKVX NSCLC; SN12C renal; UO-31 renal; TK-10 renal; ACHN renal; CAKI-1 renal; A498 renal; CCRF-CEM leukemia; MOLT-4 leukemia.
What all share (experiment): NCI-60 one-dose screen, 48 h (100 = growth as untreated, 0 = no growth, -100 = all killed)
Common to all, as to settings: 10 µM unless noted

Turning to `O=C1Nc2ccc(F)cc2/C1=N/c1nnc(Sc2ccccc2)s1`, the growth in the assay with HCT-15 colon is 98.3%; with HT29 colon, 105%; in the assay with SNB-75 CNS, 80.2%; in the assay on SNB-19 CNS, 105%; in the assay with U251 CNS, 91.4%; in the assay on PC-3 prostate, 91.7%. Further, the growth with SK-MEL-5 melanoma is 86.7%; in the assay on UACC-62 melanoma, 88.8%; in the assay on LOX IMVI melanoma it was 90.9%; in the assay with SK-MEL-28 melanoma it was 116%; in the assay on SK-MEL-2 melanoma it was 102%; in the assay on EKVX NSCLC, 101%. Further, the growth in the assay on SN12C renal was 95.4%; in the assay on UO-31 renal it was 80.2%; in the assay on TK-10 renal, 111%; in the assay with ACHN renal it was 82.2%; in the assay with CAKI-1 renal, 75.1%; in the assay on A498 renal, 79%. Moreover, the growth is 47.7% in the assay with CCRF-CEM leukemia and 77.2% with MOLT-4 leukemia.
Consider `COc1ccc(-c2cn(-c3ccc(Cl)cc3)c(SCC(=O)c3ccc([N+](=O)[O-])cc3)n2)cc1`, for which the growth with HCT-15 colon is 92.7%; with HT29 colon, 89.6%; with SNB-75 CNS it was 39%; in the assay with SNB-19 CNS it was 52.3%; in the assay with U251 CNS, 60.6%; in the assay with PC-3 prostate, 73.7%. Moreover, the growth in the assay with SK-MEL-5 melanoma is 88.2%; with UACC-62 melanoma it was 68.7%; in the assay on LOX IMVI melanoma it was 89.1%; with SK-MEL-28 melanoma, 95.8%; in the assay with SK-MEL-2 melanoma, 73.6%; in the assay with EKVX NSCLC, 95%. In addition, the growth in the assay with SN12C renal is 78.3%; in the assay on UO-31 renal, 82.5%; in the assay with TK-10 renal, 55.9%; in the assay on ACHN renal it was 81.5%; with CAKI-1 renal, 76.1%; in the assay on A498 renal it was 85.2%. Besides, the growth was 93.8% with CCRF-CEM leukemia and 83.5% in the assay on MOLT-4 leukemia.
In the case of `Cn1cccc1/C=C1\C(=O)Nc2ccccc21`, the growth was 50.9% in the assay with HCT-15 colon; 103% in the assay with HT29 colon; 90.3% with SNB-75 CNS; 90.4% in the assay with SNB-19 CNS; 97.7% in the assay on U251 CNS; 94.2% in the assay on PC-3 prostate. For the same compound, the growth is 56.6% in the assay with SK-MEL-5 melanoma; 90.6% in the assay on UACC-62 melanoma; 87.2% in the assay on LOX IMVI melanoma; 112% with SK-MEL-28 melanoma; 114% in the assay on SK-MEL-2 melanoma; 34.4% in the assay on EKVX NSCLC. Besides, the growth in the assay on SN12C renal was 94%; in the assay with UO-31 renal, 62.9%; in the assay with TK-10 renal, 72.2%; in the assay on ACHN renal, 98.2%; with CAKI-1 renal it was 86%; in the assay with A498 renal, 125%. In addition, the figures for the growth in the assay with CCRF-CEM leukemia and in the assay on MOLT-4 leukemia were 104% and 97.7%, respectively.
In the case of `Cc1nc2sc(C(=O)Nc3ccc(Cl)cc3)c(N)c2cc1C(O)c1ccccc1` (stereo not given), the growth was 28.9% in the assay with HCT-15 colon; 25% with HT29 colon; 26.5% in the assay with SNB-75 CNS; 41.2% in the assay with SNB-19 CNS; 32.8% with U251 CNS; 21.9% in the assay on PC-3 prostate. For the same compound, the growth is 30.4% with SK-MEL-5 melanoma; 17.7% in the assay with UACC-62 melanoma; 33.4% in the assay on LOX IMVI melanoma; 57.5% with SK-MEL-28 melanoma; 56.6% in the assay with SK-MEL-2 melanoma; 44.2% in the assay with EKVX NSCLC. Moreover, the growth with SN12C renal was 40.6%; in the assay on UO-31 renal, 47.9%; with TK-10 renal it was 60.3%; with ACHN renal, 33.4%; in the assay with CAKI-1 renal, 47.5%; in the assay with A498 renal, 13.5%. Besides, the growth is 13.4% in the assay on CCRF-CEM leukemia and 17.8% with MOLT-4 leukemia.
Turning to `O=C1/C(=C/c2cccc([N+](=O)[O-])c2)COc2ccc(O)cc21`, the growth with HCT-15 colon is -9.57% (active); in the assay with HT29 colon it was 3.32% (active); with SNB-75 CNS, 79.4%; with SNB-19 CNS, 72.2%; in the assay on U251 CNS, 2.17% (active); in the assay on PC-3 prostate it was 42.9%. The growth with SK-MEL-5 melanoma was 89.1%; in the assay with UACC-62 melanoma it was 59.4%; with LOX IMVI melanoma, -80.6% (active); with SK-MEL-28 melanoma, 82.7%; in the assay on SK-MEL-2 melanoma, 91.3%; with EKVX NSCLC it was 95.8%. In addition, the growth was 13.1% in the assay on SN12C renal; 22.4% in the assay on UO-31 renal; 87% in the assay with TK-10 renal; 6.88% (active) with ACHN renal; 52.8% in the assay with CAKI-1 renal; 102% with A498 renal. Moreover, the growth in the assay on CCRF-CEM leukemia is 0.606% (active); in the assay on MOLT-4 leukemia it was 18.2%.
For the compound `COc1ccc(C2=Nc3c/c(=C\c4c(O)[nH]c5cc(Cl)ccc45)ccc3=N2)cc1`, the growth was 55.8% in the assay with HCT-15 colon; 39.8% with HT29 colon; 41.6% with SNB-75 CNS; 95.1% in the assay on SNB-19 CNS; 74.3% in the assay on U251 CNS; 43.3% in the assay with PC-3 prostate. In addition, the growth with SK-MEL-5 melanoma was 60.7%; with UACC-62 melanoma, 67.5%; in the assay on LOX IMVI melanoma, 90.6%; in the assay with SK-MEL-28 melanoma, 47%; in the assay with SK-MEL-2 melanoma, 54.4%; with EKVX NSCLC, 80.7%. Further, the growth with SN12C renal is 96.5%; in the assay on UO-31 renal, 58.6%; with TK-10 renal, 114%; in the assay with ACHN renal it was 76.9%; with CAKI-1 renal it was 75.9%; in the assay with A498 renal it was 68.5%. Besides, the growth was 54.8% with CCRF-CEM leukemia and 83.9% in the assay with MOLT-4 leukemia.
Take `COc1ccc(C/C(C)=C(/c2ccc(OCCN3CCCCCC3)cc2)c2ccc(OC(=O)NCc3ccccc3)cc2)cc1`: the growth is 60.6% with HCT-15 colon; 13.4% with HT29 colon; 90.7% with SNB-75 CNS; 87.4% in the assay on SNB-19 CNS; 71.8% with U251 CNS; 71.8% in the assay with PC-3 prostate. In addition, the growth in the assay on SK-MEL-5 melanoma is 91.2%; with UACC-62 melanoma it was 88.8%; in the assay on LOX IMVI melanoma it was 52.3%; in the assay with SK-MEL-28 melanoma, 98.3%; with SK-MEL-2 melanoma, 94.9%; in the assay with EKVX NSCLC, 87.6%. Further, the growth in the assay with SN12C renal was 71.3%; in the assay on UO-31 renal it was 62.7%; with TK-10 renal it was 87.8%; in the assay on ACHN renal, 101%; with CAKI-1 renal, 92.8%; in the assay with A498 renal, 97.3%. Also, the growth in the assay on CCRF-CEM leukemia is 58%; with MOLT-4 leukemia it was 41.2%.
